# Assay results published in PubChem BioAssay.
# Several values for one entry are separate records, joined by “and”; a condition that tells them apart may be missing. Equal entries are not always repeated. The source holds several records for some structures; these can differ, active in one and inactive in another. Activity calls are given as the source filed them.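 The calls were made as follows, unless noted: active = compounds whose cell count with miR-34 switched on is under 0.7 times the count with it off; inactive = the rest.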
# Key:
# [1] = Wnt pathway potentiators raising nuclear beta-catenin – imaging, WNT3A-conditioned medium, mouse C2C12, NPC library, primary screen (AID 1117326; in the data active = nuclear beta-catenin stimulation mostly above about 4.2%, no sharp cut-off; inactive = mostly below about 10%); conditions: stronger effect = higher value
# [2] = stimulators of insulin release from INS-1E, primary screen, cell-based, 5 mM glucose, NPC library (AID 1117329;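 active = compound raises insulin release from rat beta cells at 5 mM glucose, no numeric limit stated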); conditions: rat INS-1E insulin secretion, at 10 µM, stronger effect = higher value
# [3] = growth inhibition of GSK3B-pretreated HCT116 cells – cell-based, CellTiter-Glo, 0.2 to 20 µM (AID 1117336;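 active = compounds lowering colon cancer cell viability after pretreatment blocking the GSK3B kinase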); conditions: HCT116 viability after GSK3B inhibitor, at 20 µM, stronger effect = higher value
# [4] = inhibition of endothelial tube formation, primary screen, imaging, VEGF stimulated, CD31 staining, tube area, NPC library (AID 1117340;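 active = compound that reduces growth-factor-driven endothelial tube area in a mixed cell culture, no cutoff stated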); conditions: VEGF-stimulated ADSC/ECFC co-culture, at 10 µM, stronger effect = higher value
# [5] = GLP1 release stimulators, primary, NCI-H716, NPC library (AID 1117341;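 active = compound raises GLP1 secretion from the human gut endocrine cells, with no numeric limit stated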); conditions: NCI-H716 cells, at 10 µM, stronger effect = higher value
# [6] = HCT116 colon cancer cell growth inhibition, primary screen, CellTiter-Glo luminescence, NPC library (AID 1117342;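 active = compounds that lower survival of HCT116 colon cancer cells in the luminescence readout, no numeric limit stated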); conditions: at 20 µM (top of the series)
# [7] = reduced SW480 viability measured with CellTiter-Glo, NPC library, primary (AID 1117343;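 active = compounds that lower viability of the colon cancer cells in the luminescence readout, with no numeric limit stated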); conditions: CellTiter-Glo luminescence; at 20 µM (top of the series)
# [8] = NPC library primary testing for decreased DLD-1 cell viability via CellTiter-Glo (AID 1117346;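 active = compounds that lower survival of DLD-1 colon cancer cells in the luminescence readout, no cutoff given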); conditions: DLD-1 viability, CellTiter-Glo luminescence; at 20 µM (top of the series)
# [9] = target: 6-phosphogluconate dehydrogenase, decarboxylating (Homo sapiens) (UniProt P52209); assay: inhibition of human phosphogluconate dehydrogenase – biochemical, recombinant enzyme, NADPH absorbance, primary screen (AID 1159550;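 active = at least 20% inhibition of 6-phosphogluconate dehydrogenase activity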); conditions: recombinant 6PGD, NADPH absorbance 341 nm; at 10 µM; stronger effect = higher value
# [10] = EMT-state selective cytotoxicity in co-culture – imaging, PC-3E GFP, TEM4-18 mCherry, primary screen (AID 1345086;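 active = compounds killing one labelled cell type while sparing the other, by normalised counts and ratio limits, not self-fluorescent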;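 as to all read-outs here: cells exposed to compound for 72 h before imaging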;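 as to red/green cell ratio (normalised): normalised mesenchymal count divided by normalised epithelial count so high means epithelial killing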); conditions: PC-3E GFP / TEM4-18 mCherry co-culture, imaging cell counts, at 1 µM; for red/green cell ratio (normalised): actives lie on both sides
# [11] = tested on: Aerobactin synthetase IucA (Klebsiella pneumoniae hvKP1); assay: IucA enzyme inhibition, primary screen, biochemical, Spectrum library (AID 1346200; call rule not given here;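 also: 100% = wells without compound and 0% = wells lacking enzyme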); conditions: malachite green pyrophosphate, A620, at 8 µM, stronger effect = lower value
# [12] = viability loss with induced miR-34 in A549 – imaging, A549 dox-inducible miR-34, nuclei and caspase counts, primary screen (AID 1347080); conditions: A549 miR-34 inducible, Hoechst nuclei count, 48 h
# [13] = galactose survival enhancers in mitochondrial complex I cybrids – cell-based, galactose medium, ATP luminescence, primary screen (AID 1645843;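 active = z-score of at least 1.8 in each of two replicates, scored against plate mean and spread of sample wells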;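 also: positive z means more ATP and so rescue of galactose-driven cybrid death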); conditions: complex I mutant cybrid cells, 72 h, stronger effect = higher value
# [14] = yeast 75Q aggregation reduction – 75Q-TubU reporter (AID 1593); conditions: Yeast 75Q polyglutamine aggregation reporter
# [15] = blockers of cytochrome c efflux from mitochondria – biochemical, purified mitochondria (AID 1603); conditions: stronger effect = lower value;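 also: mouse liver mitochondria challenged with calcium chloride; signal normalized to the plate average as 100%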
# [16] = polyglutamine aggregate formation blockers (AID 1604); conditions: polyglutamine-induced protein aggregation inhibition assay; stronger effect = higher value; tested at 2.5 µM
# [17] = P. berghei load reduction in hepatocytes – cell-based, HepG2, luciferase luminescence, HepG2 viability, primary screen (AID 624349; in the data active = parasite load remaining mostly below about 12%, no sharp cut-off; inactive = mostly above about 10%;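 also: 100% = mean of DMSO negative control wells on the same plate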); conditions: P. berghei liver stage in HepG2, luciferase luminescence, concentration not given here; parasite load remaining: stronger effect = lower value; viability: measured here: HepG2 viability without parasites
# [18] = MELAS cybrid and Rieske KO viability enhancers – cell-based, MELAS cybrids, Rieske KO mouse fibroblasts, CellTiter-Glo, primary screen (AID 1508586;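 active = mean z-score across replicates of 1.96 or higher in either the MELAS or the Rieske mutant cell line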;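 also: z relative to plate mean and SD of compound and empty wells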); conditions: low glucose
# [19] = target: NAD(+) hydrolase SARM1 (Homo sapiens) (UniProt Q6SZW1); assay: blocking NAD cleavage by SARM1 SAM-TIR – cell lysate, NAD-Glo luminescence (AID 1508614;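 active = compound whose remaining NAD level is above about 45 nM, limit read from the data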;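 also: higher remaining NAD means stronger inhibition of SARM1 NADase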); conditions: SAM-TIR HEK293T lysate NADase, at 1 µM, stronger effect = higher value
# [20] = target: Mitogen-activated protein kinase 7 (Homo sapiens) (UniProt Q13164); assay: Gal4-ERK5 driven luciferase induction – cell-based, HTS, primary screen (AID 1508626;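 active = luciferase signal above three times the same-plate solvent-only control wells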;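 also: luciferase driven by Gal4-ERK5 fusion binding five Gal4 sites before minimal TATA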); conditions: HeLa Gal4-ERK5 transactivation, 18 h, at 5 µM, stronger effect = higher value
# [21] = measured here: epithelial PC-3E GFP cell survival
# [22] = measured here: mesenchymal TEM4-18 mCherry cell survival
# [23] = measured here: relative caspase fold change +Dox/-Dox
# [24] = measured here: total cells with miR-34 induction, stronger effect = lower value
# [25] = measured here: total cells without miR-34 induction
# [26] = MELAS cybrid survival, CellTiter-Glo 48 h, stronger effect = higher value
# [27] = Rieske KO mouse fibroblast survival, CellTiter-Glo 72 h
# Chain of NAD(+) hydrolase SARM1 (Homo sapiens) (Q6SZW1 whole entry, looked up, the tested form may be a part): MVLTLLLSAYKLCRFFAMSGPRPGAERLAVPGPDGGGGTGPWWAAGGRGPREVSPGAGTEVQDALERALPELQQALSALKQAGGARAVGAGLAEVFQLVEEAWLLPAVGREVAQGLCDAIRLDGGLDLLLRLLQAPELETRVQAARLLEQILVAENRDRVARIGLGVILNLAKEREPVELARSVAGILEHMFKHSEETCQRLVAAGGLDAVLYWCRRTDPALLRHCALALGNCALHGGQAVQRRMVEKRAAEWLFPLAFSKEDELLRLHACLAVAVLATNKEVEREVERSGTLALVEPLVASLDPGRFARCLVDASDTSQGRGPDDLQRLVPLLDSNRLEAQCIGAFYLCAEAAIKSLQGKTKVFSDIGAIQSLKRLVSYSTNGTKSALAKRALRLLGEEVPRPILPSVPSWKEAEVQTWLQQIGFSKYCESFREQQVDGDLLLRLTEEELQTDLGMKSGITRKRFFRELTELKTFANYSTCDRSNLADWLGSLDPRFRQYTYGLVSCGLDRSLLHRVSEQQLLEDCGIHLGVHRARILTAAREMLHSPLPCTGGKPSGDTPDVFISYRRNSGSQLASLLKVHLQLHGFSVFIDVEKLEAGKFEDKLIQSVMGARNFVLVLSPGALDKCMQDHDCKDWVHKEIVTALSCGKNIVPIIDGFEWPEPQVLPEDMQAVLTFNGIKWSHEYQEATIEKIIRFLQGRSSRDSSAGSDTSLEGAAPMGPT
# Chain of 6-phosphogluconate dehydrogenase, decarboxylating (Homo sapiens) (P52209 whole entry, looked up): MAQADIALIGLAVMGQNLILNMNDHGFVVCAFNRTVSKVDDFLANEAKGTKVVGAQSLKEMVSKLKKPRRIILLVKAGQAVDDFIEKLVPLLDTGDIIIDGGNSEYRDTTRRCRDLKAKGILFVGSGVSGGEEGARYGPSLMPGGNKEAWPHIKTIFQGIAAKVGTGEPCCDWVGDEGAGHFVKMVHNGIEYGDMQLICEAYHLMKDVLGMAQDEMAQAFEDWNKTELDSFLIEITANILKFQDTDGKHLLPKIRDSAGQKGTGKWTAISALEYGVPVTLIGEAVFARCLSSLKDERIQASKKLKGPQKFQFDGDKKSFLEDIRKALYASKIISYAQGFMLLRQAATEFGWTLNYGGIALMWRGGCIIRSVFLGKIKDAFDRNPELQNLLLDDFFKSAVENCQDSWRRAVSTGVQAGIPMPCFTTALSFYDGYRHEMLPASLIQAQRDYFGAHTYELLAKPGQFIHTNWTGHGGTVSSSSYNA
# Chain of Mitogen-activated protein kinase 7 (Homo sapiens) (Q13164 whole entry, looked up, the tested form may be a part): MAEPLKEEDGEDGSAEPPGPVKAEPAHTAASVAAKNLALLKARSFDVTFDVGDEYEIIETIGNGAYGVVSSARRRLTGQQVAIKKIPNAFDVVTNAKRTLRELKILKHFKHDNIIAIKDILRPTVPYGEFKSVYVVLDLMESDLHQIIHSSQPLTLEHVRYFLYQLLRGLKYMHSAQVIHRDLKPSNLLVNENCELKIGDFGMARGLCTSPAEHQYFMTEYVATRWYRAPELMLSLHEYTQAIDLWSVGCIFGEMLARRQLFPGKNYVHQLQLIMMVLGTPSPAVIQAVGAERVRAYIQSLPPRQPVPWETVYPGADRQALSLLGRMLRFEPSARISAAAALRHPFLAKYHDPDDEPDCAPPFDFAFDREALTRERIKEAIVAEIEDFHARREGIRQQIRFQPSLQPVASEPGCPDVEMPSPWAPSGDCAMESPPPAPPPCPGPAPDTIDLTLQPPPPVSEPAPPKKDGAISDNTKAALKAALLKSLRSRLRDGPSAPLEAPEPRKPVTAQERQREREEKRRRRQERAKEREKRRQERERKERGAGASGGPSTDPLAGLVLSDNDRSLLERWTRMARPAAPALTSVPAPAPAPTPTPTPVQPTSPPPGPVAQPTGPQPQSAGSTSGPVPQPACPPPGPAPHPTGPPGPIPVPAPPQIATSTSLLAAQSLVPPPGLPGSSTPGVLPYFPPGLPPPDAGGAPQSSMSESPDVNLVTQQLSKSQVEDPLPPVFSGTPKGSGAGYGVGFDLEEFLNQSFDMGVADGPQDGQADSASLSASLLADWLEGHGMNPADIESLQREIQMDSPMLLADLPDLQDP
compound,measurement,setting,value
COc1ccccc1N1CCNCC1,nuclear beta-catenin stimulation,[1]; at 10 µM,0.2% (inactive)
same,nuclear beta-catenin stimulation,"[1]; stimulation, at 2 µM",-0.4%
same,insulin secretion stimulation,[2],-0.2% (inactive)
same,viability decrease,[3],-7.7% (inactive)
same,tube area decrease,[4],7.7% (inactive)
same,GLP1 secretion stimulation,[5],-2.3% (inactive)
same,inhibition of viability,[6],-22.5% (inactive)
same,viability decrease (inhibition),[7],106% (active)
same,viability decrease (inhibition),[8],-1.65% (inactive)
same,inhibition,[9],-1.05% (inactive)
same,red/green cell ratio (normalised),[10],0.87 (inactive)
same,normalised cell number,[10]; [21],1.09
same,normalised cell number,[10]; [22],0.94
same,activity remaining,[11],95.5% (inactive)
same,fold change,[12]; stronger effect = lower value,0.98 (inactive)
same,fold change,[12]; [23],1.58
same,cell count,[12]; [24],9780
same,cell count,[12]; [25],9980
same,z-score,[13],1.06 (inactive)
Clc1ccc(C(OCCN2CCCCC2)c2ccccc2)cc1 (stereo unspecified),score,[14],1.14
same,cytochrome c release ratio,[15],1.33
same,inhibition of aggregation,[16],66.7%
same,parasite load remaining,[17],32.6% (inactive) and 77.7% (inactive)
same,viability,[17],91.9% and 79.6%
same,nuclear beta-catenin stimulation,[1]; at 10 µM,3.4% (inactive)
same,nuclear beta-catenin stimulation,"[1]; stimulation, at 2 µM",2.6%
same,insulin secretion stimulation,[2],11.4% (inactive)
same,viability decrease,[3],-162% (inactive)
same,tube area decrease,[4],4.5% (inactive)
same,GLP1 secretion stimulation,[5],7.9% (inactive)
same,inhibition of viability,[6],25.5% (inactive)
same,viability decrease (inhibition),[7],72.3% (active)
same,viability decrease (inhibition),[8],26.4% (inactive)
same,inhibition,[9],14.2% (inactive)
same,red/green cell ratio (normalised),[10],0.83 (inactive)
same,normalised cell number,[10]; [21],1.02
same,normalised cell number,[10]; [22],0.85
same,activity remaining,[11],103% (inactive)
same,fold change,[12]; stronger effect = lower value,0.822 (inactive)
same,fold change,[12]; [23],1.27
same,cell count,[12]; [24],7820
same,cell count,[12]; [25],9510
same,z-score,[18]; [26],-1.82 (inactive)
same,z-score,[18]; [27],-0.41
same,remaining NAD,[19],10 nM (inactive)
same,luciferase signal,[20],180 AU (active)
C=C(C)[C@H]1CN[C@H](C(=O)O)[C@H]1CC(=O)O,nuclear beta-catenin stimulation,[1]; at 10 µM,0% (inactive)
same,nuclear beta-catenin stimulation,"[1]; stimulation, at 2 µM",1.5%
same,insulin secretion stimulation,[2],-1.6% (inactive)
same,viability decrease,[3],3.4% (inactive)
same,tube area decrease,[4],-7.3% (inactive)
same,GLP1 secretion stimulation,[5],-2% (inactive)
same,inhibition of viability,[6],-16% (inactive)
same,viability decrease (inhibition),[7],-0.1% (inactive)
same,viability decrease (inhibition),[8],-1.8% (inactive)
same,inhibition,[9],2.88% (inactive)
same,fold change,[12]; stronger effect = lower value,1.1 (inactive) and 0.956 (inactive)
same,fold change,"[12]; stronger effect = lower value, cell number ratio, induced over uninduced",0.95 (inactive)
same,fold change,[12]; [23],1.24 and 0.883 and 0.751
same,cell count,[12]; [24],10600 and 5610 and 8280
same,cell count,[12]; [25],9620 and 5900 and 8660
same,remaining NAD,[19],10 nM (inactive)
same,luciferase signal,[20],68 AU (inactive)
same,z-score,[13],0.445 (inactive) and 0.325 (inactive)
NCCc1cc(O)c(O)cc1O,score,[14],1.88
same,cytochrome c release ratio,[15],0.92
same,inhibition of aggregation,[16],55.6%
same,parasite load remaining,[17],70% (inactive) and 42.8% (inactive)
same,viability,[17],70% and 87.6%
same,nuclear beta-catenin stimulation,[1]; at 10 µM,2.4% (inactive)
same,nuclear beta-catenin stimulation,"[1]; stimulation, at 2 µM",2.4%
same,insulin secretion stimulation,[2],1.2% (inactive)
same,viability decrease,[3],-22.3% (inactive)
same,tube area decrease,[4],18.6% (inactive)
same,GLP1 secretion stimulation,[5],-8.1% (inactive)
same,inhibition of viability,[6],15.3% (inactive)
same,viability decrease (inhibition),[7],142% (active)
same,viability decrease (inhibition),[8],78.2% (active)
same,inhibition,[9],13% (inactive)
same,red/green cell ratio (normalised),[10],1.14 (inactive)
same,normalised cell number,[10]; [21],1.02
same,normalised cell number,[10]; [22],1.17
same,activity remaining,[11],78.8% (inactive)
same,fold change,[12]; stronger effect = lower value,0.838 (inactive)
same,fold change,[12]; [23],0.786
same,cell count,[12]; [24],10500
same,cell count,[12]; [25],12600
same,remaining NAD,[19],10 nM (inactive)
same,luciferase signal,[20],156 AU (inactive)
CCCCCCCCCCCCCCCC[N+](C)(C)C,score,[14],0.03
same,cytochrome c release ratio,[15],2.11
same,inhibition of aggregation,[16],65.1%
same,parasite load remaining,[17],86.4% (inactive) and 31.9% (inactive)
same,viability,[17],75.1% and 81.2%
same,nuclear beta-catenin stimulation,[1]; at 10 µM,19.2% (inactive)
same,nuclear beta-catenin stimulation,"[1]; stimulation, at 2 µM",9.4%
same,insulin secretion stimulation,[2],-0.3% (inactive)
same,viability decrease,[3],100% (active)
same,tube area decrease,[4],109% (active)
same,GLP1 secretion stimulation,[5],40.8% (active)
same,inhibition of viability,[6],102% (active)
same,viability decrease (inhibition),[7],123% (active)
same,viability decrease (inhibition),[8],104% (active)
same,inhibition,[9],-5.61% (inactive)
same,red/green cell ratio (normalised),[10],0.49 (inactive)
same,normalised cell number,[10]; [21],0.64
same,normalised cell number,[10]; [22],0.31
same,activity remaining,[11],108% (inactive)
same,fold change,[12]; stronger effect = lower value,0.616 (active) and 0.9 (inactive)
same,fold change,[12]; [23],3.21 and 2.28
same,cell count,[12]; [24],4400 and 4060
same,cell count,[12]; [25],7150 and 4510
same,z-score,[18]; [26],-0.416 (inactive)
same,z-score,[18]; [27],-0.288
same,remaining NAD,[19],10 nM (inactive)
same,luciferase signal,[20],96 AU (inactive)
CNCC(O)c1ccc(O)cc1 (stereo unspecified),parasite load remaining,[17],81.5% (inactive) and 59.8% (inactive)
same,viability,[17],69.8% and 68.9%
same,nuclear beta-catenin stimulation,[1]; at 10 µM,-0.1% (inactive)
same,nuclear beta-catenin stimulation,"[1]; stimulation, at 2 µM",-2.7%
same,insulin secretion stimulation,[2],0.25% (inactive)
same,viability decrease,[3],14.7% (inactive)
same,tube area decrease,[4],-15.1% (inactive)
same,GLP1 secretion stimulation,[5],0.1% (inactive)
same,inhibition of viability,[6],-4% (inactive)
same,viability decrease (inhibition),[7],-14.6% (inactive)
same,viability decrease (inhibition),[8],-3.7% (inactive)
same,red/green cell ratio (normalised),[10],1.1 (inactive)
same,normalised cell number,[10]; [21],0.84
same,normalised cell number,[10]; [22],0.92
same,z-score,[18]; [26],-0.35 (inactive) and -0.388 (inactive) and -0.264 (inactive)
same,z-score,[18]; [27],-0.247 and -0.0924 and -0.396
same,remaining NAD,[19],10 nM (inactive)
same,z-score,[13],0.82 (inactive) and 0.285 (inactive)
c1ccc2c(c1)Nc1ccccc1S2,parasite load remaining,[17],39.8% (inactive)
same,viability,[17],65.3%
same,nuclear beta-catenin stimulation,[1]; at 10 µM,-1.5% (inactive)
same,nuclear beta-catenin stimulation,"[1]; stimulation, at 2 µM",-0.5%
same,insulin secretion stimulation,[2],1% (inactive)
same,viability decrease,[3],77.7% (active)
same,tube area decrease,[4],-18.6% (inactive)
same,GLP1 secretion stimulation,[5],-2.4% (inactive)
same,inhibition of viability,[6],48.1% (inactive)
same,viability decrease (inhibition),[7],60% (active)
same,viability decrease (inhibition),[8],38% (active)
same,red/green cell ratio (normalised),[10],0.84 (inactive)
same,normalised cell number,[10]; [21],0.93
same,normalised cell number,[10]; [22],0.78
same,fold change,[12]; stronger effect = lower value,0.885 (inactive) and 0.762 (inactive)
same,fold change,[12]; [23],1.16 and 2.24
same,cell count,[12]; [24],8220 and 7990
same,cell count,[12]; [25],9300 and 10500
same,z-score,[18]; [26],-0.376 (inactive) and 0.48 (inactive)
same,z-score,[18]; [27],-0.33 and 0.378
same,remaining NAD,[19],10 nM (inactive)
same,z-score,[13],-0.355 (inactive)
